# Experimental data published in PubChem BioAssay (NCI).
# About 83,000 compounds went through this panel and 20% of them were active in at least one assay; those are over-represented in the sample as a whole.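 Cells were grown in 96-well plates and exposed to the test compound at a single concentration for 48 hours; results are reported as percent growth, with values below 10 considered active.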 A number with no mark means an inactive call. Calls of active or inactive are those of the source.
# What was measured:
# Experiment in all cases: NCI-60 one-dose screen, 48 h (100 = growth as untreated, 0 = no growth, -100 = all killed)
# Conditions in all cases: 10 µM unless noted
# HCT-15 colon = test system: HCT-15 colon
# HT29 colon = test system: HT29 colon
# SNB-75 CNS = test system: SNB-75 CNS
# SNB-19 CNS = test system: SNB-19 CNS
# U251 CNS = test system: U251 CNS
# PC-3 prostate = test system: PC-3 prostate
# SK-MEL-5 melanoma = test system: SK-MEL-5 melanoma
# UACC-62 melanoma = test system: UACC-62 melanoma
# LOX IMVI melanoma = test system: LOX IMVI melanoma
# SK-MEL-28 melanoma = test system: SK-MEL-28 melanoma
Compound,growth (HCT-15 colon),growth (HT29 colon),growth (SNB-75 CNS) [%],growth (SNB-19 CNS) [%],growth (U251 CNS),growth (PC-3 prostate),growth (SK-MEL-5 melanoma),growth (UACC-62 melanoma),growth (LOX IMVI melanoma) [%],growth (SK-MEL-28 melanoma)
Cc1ccccc1C(=O)c1ccccc1C(=O)O,107%,111%,84.8,111,104%,96.8%,104%,104%,95.9,109%
O=C(Nc1ccc(F)c(Cl)c1)c1n[nH]c(=O)c2ccccc12,89.6%,112%,94.2,104,90.3%,112%,90.9%,81.4%,87.4,115%
CC(=O)OC[Si](C)(C)c1ccccc1,99.7%,105%,89.8,102,93.7%,95.8%,97.3%,102%,103,98.2%
COc1ccc(-c2nc3sccn3c2-c2ccnc(NCCCNS(=O)(=O)c3ccc(C)cc3)n2)cc1,16.8%,18.4%,77.4,71.7,45.1%,31.5%,-5.18% (active),10.9%,,41.5%
CC(=O)Nc1ccc(S(=O)(=O)N2C(=O)CCC2C(=O)Nc2ccccc2)cc1 (centres undefined),45.8%,34%,28.9,45,29.4%,26.7%,20.2%,11%,29.9,48.6%
O=S(=O)(NCCCNc1cc(-c2cn(-c3ccccc3)nc2-c2cccc(O)c2)ccn1)c1cccc2ccccc12,1.39% (active),-9.29% (active),28.1,64.2,35.2%,18.5%,14.2%,34.5%,10.3,4.71% (active)
COc1ccc(C2CC(c3cccs3)=NN2c2ccc(S(=O)(=O)NC(=O)Nc3ccc(C)cc3)cc2)cc1 (centres undefined),99.3%,128%,93.7,108,94.1%,86.3%,61.4%,38.1%,99.7,47.8%
O=C(CSc1nc(-c2ccc(Cl)cc2)cn1-c1ccc(Cl)cc1)c1ccc(Br)cc1,85.2%,66.9%,44.4,77.8,37.5%,50.3%,94.9%,72.1%,,87.1%
O=S(=O)(NCCCNc1cc(-c2cn(-c3ccccc3)nc2-c2cccc(O)c2)ccn1)c1ccc(Br)cc1,-18.7% (active),-24.4% (active),25.8,27.3,4.89% (active),4.26% (active),-56.3% (active),-5.16% (active),,-36.2% (active)
CC(=O)n1cc([C@H]2CC[C@H](c3cn(C(C)=O)c4ccccc34)c3c2[nH]c2ccccc32)c2ccccc21,58.7%,67.7%,87.4,93.2,82.9%,53.2%,80%,64.4%,,100%
COc1cc(-n2nc(C(=O)Nc3ccc(C(=O)O)cc3)nc2-c2ccccc2)cc(OC)c1OC,89.3%,103%,94.1,91.9,102%,71.3%,107%,95.1%,,115%
COC1=CC(c2ccc[nH]2)=N/C1=C\c1[nH]c(C)c(CCCn2cc(CCCCCCCCC[C@@H]3Cc4cc(O)ccc4C4CC[C@]5(C)[C@@H](O)CC[C@H]5C43)nn2)c1C (some centres undefined),35%,23.6%,88.8,77.7,44.1%,45%,35.5%,12.9%,13.4,75.9%
CN(C)c1nc(N)c(N=O)c(N)n1,111%,117%,98.5,112,103%,99.4%,110%,103%,,114%
O=c1c2cccc3c(Nc4ccc(F)cc4)ccc(c32)c2nc3ccccc3n12,71.1%,92.6%,70.8,77.6,92%,77.2%,70.4%,67.8%,83.6,103%
